Screening results as filed in PubChem BioAssay.
EZH2 inh – blocks human EZH2/PRC2 H3K27 methylation; inhibition, % at 12.5 µM; 57,000 tested, 0.35% active; Q15910; DELFIA TRF, 1 h;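 active = mean inhibition of replicates at least 50% and every single replicate also reaching 50%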;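 note: dimethyl H3K27 on biotinylated H3 21-44 peptide detected by antibody; plate controls were median neutral control wells for no effect and median positive control wells for full effect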
Target sequence (Q15910 whole entry, looked up): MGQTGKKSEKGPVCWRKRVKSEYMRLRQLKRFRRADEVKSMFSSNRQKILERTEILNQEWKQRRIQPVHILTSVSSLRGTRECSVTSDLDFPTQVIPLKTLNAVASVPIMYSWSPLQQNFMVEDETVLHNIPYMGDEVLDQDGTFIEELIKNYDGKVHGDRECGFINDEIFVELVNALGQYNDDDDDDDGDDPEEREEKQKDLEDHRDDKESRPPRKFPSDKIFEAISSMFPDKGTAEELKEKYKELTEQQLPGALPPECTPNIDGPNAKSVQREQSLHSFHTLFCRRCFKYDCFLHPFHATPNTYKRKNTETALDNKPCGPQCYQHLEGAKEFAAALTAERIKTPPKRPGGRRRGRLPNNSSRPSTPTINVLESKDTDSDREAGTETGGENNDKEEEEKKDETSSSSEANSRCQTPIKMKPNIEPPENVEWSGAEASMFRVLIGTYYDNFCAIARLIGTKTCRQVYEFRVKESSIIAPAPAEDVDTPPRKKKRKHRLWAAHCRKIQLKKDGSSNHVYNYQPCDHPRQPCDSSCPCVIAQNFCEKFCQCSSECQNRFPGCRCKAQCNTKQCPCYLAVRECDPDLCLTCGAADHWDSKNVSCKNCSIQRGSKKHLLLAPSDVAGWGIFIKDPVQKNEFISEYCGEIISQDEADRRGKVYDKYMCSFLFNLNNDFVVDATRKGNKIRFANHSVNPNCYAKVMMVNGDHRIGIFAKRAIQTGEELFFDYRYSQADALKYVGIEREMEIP
* marks the source's active call; other numbers are inactive results. Shown is part of a subset that was picked to be rich in hits.

SMILES	EZH2 inh
S=c1nc[nH]c2c1sc1nc(N3CCOCC3)c3c(c12)CCCC3	-14
COc1ccc(/C=C/C(=O)O[C@H]2[C@H](OC3C4O[C@]4(CO)[C@H]4C(O[C@@H]5O[C@H](CO)[C@@H](O)[C@H](O)[C@H]5O)OC=C[C@@H]34)O[C@@H](C)[C@H](O)[C@H]2O)cc1 (some centres undefined)	8
O=[N+]([O-])c1cccc(S(=O)(=O)NCCOc2cccc(Cl)c2Cl)c1	1
C[C@@H]1CN([C@@H](C)CO)S(=O)(=O)c2ccc(C#CCC3CCCC3)cc2O[C@H]1CN(C)Cc1cccc(C(=O)O)c1	62*
COc1ccc2cc(CCC(C)=O)ccc2c1	20
CO[C@H]1CN(C)C(=O)c2cc(NS(=O)(=O)c3ccc(Oc4ccccc4)cc3)ccc2OC[C@H](C)NC[C@@H]1C	-4
C[C@@H]1CN([C@@H](C)CO)S(=O)(=O)c2ccc(C3=CCCCC3)cc2O[C@H]1CN(C)Cc1cccc(C(=O)O)c1	56*
COc1ccc(CN(C)C[C@@H]2Oc3c(NC(=O)Nc4ccc5c(c4)OCO5)cccc3C(=O)N([C@@H](C)CO)C[C@H]2C)cc1	3
COC(=O)CCCCCCC(=O)N/N=C/c1cccc(Oc2ccccc2)c1	56*
CCCNC(=O)N[C@H]1CC[C@H](CC(=O)NCCc2ccccc2)O[C@H]1CO	-2
COC(=O)C(CC#Cc1ccc2c(c1)[C@]1(C(=O)N2)[C@H](c2ccccc2OCCO)N2[C@H](c3ccccc3)[C@H](c3ccccc3)OC(=O)[C@H]2[C@@H]1C(=O)O)C(=O)OC	69*
Cc1ccccc1N=C(N)Nc1ccccc1C	5
CC(C)NC(=O)Nc1ccc2c(c1)C(=O)N([C@H](C)CO)C[C@H](C)[C@H](CN(C)C(=O)Cc1ccccc1)OCCCC[C@H](C)O2	-32
CC(=O)Nc1ccc(NC(=O)CN(c2ccc(Cl)c(C(F)(F)F)c2)S(C)(=O)=O)cc1	-27
C[C@H](CO)N1C[C@H](C)[C@H](CN(C)Cc2ccc(C(=O)O)cc2)Oc2cc(/C=C/c3ccccc3)ccc2S1(=O)=O	52*
N#C[C@@H](O[C@@H]1O[C@H](CO)[C@@H](O)[C@H](O)[C@H]1O[C@@H]1O[C@H](CO)[C@@H](O)[C@H](O)[C@H]1O)c1ccccc1	-11
CCC(=O)N1C[C@@H](C)[C@H](OC)CN(C)C(=O)c2ccc(NC(=O)NC(C)C)cc2OC[C@@H]1C	-3
COC(=O)C1=COC(OC2OC(CO)C(O)C(O)C2O)C2C1C=CC2(O)CO (centres undefined)	99*
COc1cccc(-c2ccc3c(c2)O[C@H](CN(C)CC2CC2)[C@H](C)CN([C@@H](C)CO)S3(=O)=O)c1	-24
C[C@@H]1CN([C@@H](C)CO)C(=O)c2cc(C#C[C@@H](C)O)cnc2O[C@H]1CN(C)C(=O)c1ccncc1	-13
C[C@@H]1CCCCO[C@@H](CN(C)C(=O)Nc2ccc(F)cc2)[C@H](C)CN([C@H](C)CO)C(=O)c2cc(N(C)C)ccc2O1	-4
O=c1c(OC2OCC(O)C(O)C2O)c(-c2ccc(O)c(O)c2)oc2cc(O)cc(O)c12 (centres undefined)	99*
CCS(=O)(=O)N[C@H]1C=C[C@@H](CC(=O)NC2Cc3ccccc3C2)O[C@H]1CO	9
C[C@H](CO)N1C[C@H](C)[C@@H](CN(C)Cc2ccc3c(c2)OCO3)Oc2ccc(NS(=O)(=O)c3ccc(F)cc3)cc2CC1=O	1
CC1(CCOC2OC(CO)C(O)C(O)C2O)CCC2C(=CCC3C(C)(C(=O)O)CCCC23C)C1 (centres undefined)	13
SMILES	EZH2 inh
COc1ccc(/C=N/NC(=O)c2ccc(C(=O)NO)cc2)c(OC)c1	-1
C[C@H](CO)N1C[C@H](C)[C@@H](CN(C)Cc2cccc(C(=O)O)c2)Oc2cc(Br)ccc2S1(=O)=O	13
O=C(C[C@H]1CC[C@H](NC(=O)CC2CC2)[C@H](CO)O1)NCc1ccc(-c2ccccc2)cc1	-7
COc1ccc(OCc2nc3ccccc3n2Cc2c(F)cccc2Cl)cc1	28
COc1ccc(NC(=O)CSc2nnc(-c3ccncc3)n2-c2ccc(Cl)cc2)cc1	-16
CCCC#Cc1cnc2c(c1)C(=O)N([C@H](C)CO)C[C@H](C)[C@H](CN(C)C(=O)Cc1cccnc1)O2	1
CC(=C\C(=O)O)/C=C(\C)CC(C)CCCCC(O)C(CO)C(=O)O (centres undefined)	-10
CO[C@@H](CN(C)S(=O)(=O)c1ccc(C)cc1)[C@@H](C)CN(Cc1ccccc1Cl)[C@H](C)CO	51*
Cc1cc(=O)oc2cc(NC(=S)NCc3cccnc3)ccc12	-9
O=C(CSc1ncn[nH]1)N(c1ccccc1)c1ccccc1	4
O=C(CSc1n[nH]c(-c2ccc(Cl)cc2Cl)n1)Nc1cccc(Cl)c1Cl	32
CCCN(C)C[C@@H]1Oc2cc(C#CC(C)(C)O)ccc2S(=O)(=O)N([C@H](C)CO)C[C@@H]1C	19
CCC(=O)N(C)C[C@H]1Oc2ncc(C#Cc3ccccc3)cc2C(=O)N([C@@H](C)CO)C[C@@H]1C	-16
COc1ccc(-c2coc3cc(O[C@@H]4O[C@H](CO)[C@@H](O)[C@H](O)[C@H]4O)cc(O)c3c2=O)cc1	-18
CCCCCCCCC(=O)NCc1cc(OC)c(O)cc1I	12
